In PubChem BioAssay AID1159580 (chemical genetic matrix, 2015):
“And” between values parts separate entries of the source, which are not always exact repeats. Equal entries are not always repeated. About 2,000 (36%) of roughly 5,500 compounds were called active. Roughly 18% stayed inconclusive and do not appear here. Some of the results follow. A number with no mark means an inactive call. No stated cut-off is given here; in the data, active means normalized growth mostly below about 0.91 (no sharp cut-off); inconclusive means no clear call, values can overlap the other calls; inactive means mostly above about 0.92.

Assay: chemical genetic growth profiling, strain panel (AID 1159580);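 further: tested at 20 µM; growth read once vehicle control cultures reached saturation at 30 °C; 1 = growth at the plate median or of vehicle wells; lower values mean less growth of the strain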
Conditions: S. cerevisiae deletion strains, growth OD

Question: Which results are given for CN[C@@H]1[C@@H](O[C@H]2O[C@H](CO)[C@@H](N)[C@H](O)[C@H]2O)O[C@H]2C[C@@H](N)[C@H](O[C@H]3[C@H](O)[C@@H](O)[C@H](N)C[C@@H]3N)O[C@@H]2[C@@H]1O?
Answer: normalized growth (locus YAL013W, strain DEP1, hits give low values): 1.01; normalized growth (locus YAL021C, strain ccr4, hits give low values): 1.01; normalized growth (locus YAL026C, strain drs2, hits give low values): 0.995; normalized growth (locus YAL030W, strain snc1, hits give low values): 1.01; normalized growth (locus YBL061C, strain skt5, hits give low values): 1; normalized growth (locus YBR009C, strain hhf1, hits give low values): 1.01; normalized growth (locus YBR021W, strain FUR4, hits give low values): 1.01; normalized growth (locus YBR023C, strain chs3, hits give low values): 1.01; normalized growth (locus YBR171W, strain sec66, hits give low values): 1.01; normalized growth (locus YBR229C, strain ROT2, hits give low values): 1.02; normalized growth (locus YBR231C, strain swc5, hits give low values): 1.02; normalized growth (locus YBR279W, strain paf1, hits give low values): 1; normalized growth (locus YCL011C, strain gbp2, hits give low values): 1.01; normalized growth (locus YCL016C, strain dcc1, hits give low values): 0.994; normalized growth (locus YCL029C, strain bik1, hits give low values): 1.01; normalized growth (locus YCL069W, strain vba3, hits give low values): 1.02; normalized growth (locus YCR088W, strain abp1, hits give low values): 1.01; normalized growth (locus YDL005C, strain med2, hits give low values): 0.995; normalized growth (locus YDL035C, strain GPR1, hits give low values): 1.03; normalized growth (locus YDL074C, strain BRE1, hits give low values): 0.984; normalized growth (locus YDL101C, strain DUN1, hits give low values): 1; normalized growth (locus YDL134C, strain PPH21, hits give low values): 0.999; normalized growth (locus YDL185W, strain tfp1, hits give low values): 0.992; normalized growth (locus YDL192W, strain arf1, hits give low values): 1.01; normalized growth (locus YDR001C, strain nth1, hits give low values): 1.01; normalized growth (locus YDR069C, strain doa4, hits give low values): 1.03; normalized growth (locus YDR101C, strain arx1, hits give low values): 1.01; normalized growth (locus YDR137W, strain rgp1, hits give low values): 0.702 (active); normalized growth (locus YDR150W, strain NUM1, hits give low values): 1.01; normalized growth (locus YDR159W, strain sac3, hits give low values): 1.02; normalized growth (locus YDR162C, strain NBP2, hits give low values): 1; normalized growth (locus YDR195W, strain ref2): 1.01; normalized growth (locus YDR297W, strain sur2, hits give low values): 1.01; normalized growth (locus YDR318W, strain mcm21, hits give low values): 1.03; normalized growth (locus YDR334W, strain swr1, hits give low values): 0.993; normalized growth (locus YDR335W, strain msn5, hits give low values): 1.01; normalized growth (locus YDR388W, hits give low values): 1.02; normalized growth (locus YDR392W, strain spt3, hits give low values): 0.921; normalized growth (locus YDR502C, strain sam2, hits give low values): 0.982; normalized growth (locus YEL003W, strain gim4, hits give low values): 1; normalized growth (locus YEL037C, strain rad23, hits give low values): 1; normalized growth (locus YEL061C, strain CIN8 (second series), hits give low values): 0.999; normalized growth (locus YEL061C, strain CIN8, hits give low values): 1.01; normalized growth (locus YER015W, strain faa2, hits give low values): 1.02; normalized growth (locus YER016W, strain bim1, hits give low values): 1.01; normalized growth (locus YER110C, hits give low values): 1.01; normalized growth (locus YER111C, strain swi4, hits give low values): 1.01; normalized growth (locus YER155C, strain BEM2 (second series), hits give low values): 0.936; normalized growth (locus YER155C, strain BEM2, hits give low values): 1.01; normalized growth (locus YER167W, strain BCK2, hits give low values): 1.03; normalized growth (locus YFR010W, strain ubp6, hits give low values): 1.02; normalized growth (locus YGL078C, strain dbp3, hits give low values): 1; normalized growth (locus YGL086W, strain mad1, hits give low values): 1.01; normalized growth (locus YGL167C, strain pmr1, hits give low values): 1.01; normalized growth (locus YGL173C, strain kem1, hits give low values): 1.01; normalized growth (locus YGL227W, strain vid30, hits give low values): 0.998; normalized growth (locus YGL240W, strain doc1, hits give low values): 1.01; normalized growth (locus YGL248W, strain PDE1, hits give low values): 1; normalized growth (locus YGL253W, strain hxk2, hits give low values): 1; normalized growth (locus YGR078C, strain PAC10, hits give low values): 0.99; normalized growth (locus YGR135W, strain pre9, hits give low values): 0.978; normalized growth (locus YGR229C, strain SMI1, hits give low values): 1.01; normalized growth (locus YGR252W, strain gcn5, hits give low values): 0.989; normalized growth (locus YHR013C, strain ard1, hits give low values): 1.07; normalized growth (locus YHR027C, strain rpn1, hits give low values): 1; normalized growth (locus YHR030C, strain SLT2, hits give low values): 1.01 and 0.961; normalized growth (locus YHR079C, strain IRE1 (second series), hits give low values): 0.998; normalized growth (locus YHR079C, strain IRE1, hits give low values): 0.962; normalized growth (locus YHR094C, strain hxt1, hits give low values): 1.01; normalized growth (locus YHR129C, strain ARP1, hits give low values): 1.01; normalized growth (locus YHR142W, strain chs7, hits give low values): 0.977; normalized growth (locus YHR200W, strain rpn10, hits give low values): 1; normalized growth (locus YIL066C, strain RNR3, hits give low values): 1.01; normalized growth (locus YIL073C, strain SPO22, hits give low values): 1.04; normalized growth (locus YIL125W, strain kgd1, hits give low values): 1; normalized growth (locus YIR030C, strain dcg1, hits give low values): 1; normalized growth (locus YJL092W, strain hpr5, hits give low values): 1.01; normalized growth (locus YJL095W, strain BCK1 (second series), hits give low values): 1.01; normalized growth (locus YJL095W, strain BCK1, hits give low values): 0.987 and 0.964; normalized growth (locus YJL115W, strain asf1, hits give low values): 0.991; normalized growth (locus YJL129C, strain trk1, hits give low values): 1.01; normalized growth (locus YJL134W, strain LCB3, hits give low values): 1.01; normalized growth (locus YJL154C, strain vps35, hits give low values): 1.01; normalized growth (locus YJL164C, strain tpk1, hits give low values): 0.975; normalized growth (locus YJL166W, strain qcr8, hits give low values): 1.03; normalized growth (locus YJL168C, strain set2, hits give low values): 1; normalized growth (locus YJL187C, strain SWE1 (second series), hits give low values): 0.995; normalized growth (locus YJL187C, strain SWE1, hits give low values): 1.01; normalized growth (locus YJR043C, strain POL32, hits give low values): 1.03; normalized growth (locus YJR066W, strain TOR1, hits give low values): 0.911; normalized growth (locus YJR075W, strain HOC1, hits give low values): 0.977
